The sample as a whole holds a higher share of hits than the screen did.
Pf Dd2 growth: Plasmodium falciparum Dd2 growth inhibition; P. falciparum Dd2 growth, SYBR Green, 72 h; Potency, µM (series often up to 28.9 µM), for inactives: at the highest dose activity, negative = inhibition, hits mostly inhibitors; actives 4.3% (n = 120,000); AID 1347417; active = well fitted inhibition curve with a large enough effect;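 also: plate controls were DMSO vehicle for no effect and reference drug for full effect; nearly all actives have a fitted effect of over 65% in size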
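Readout: SYBR Green fluorescence, 485 nm excitation, 535 nm emission, after ~16 h lysis at 37C. Before that, Dd2-infected red cells (2.5% hematocrit) grew 72 h with compound, 29 uM top final concentration.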
* = called active by the depositor; i = inactive; [ ] = remark or other dose. Potency is read from the fitted curve at half-maximal effect.

SMILES	Pf Dd2 growth
CCc1ccc(CNC(=O)c2ccc(-n3c(C)cc4c3CCC(C)C4)cc2)cc1 (stereo not drawn)	12.6µM*
CCOc1ccc(C(=O)OCc2cc(=O)n3nc(C4CC4)sc3n2)cc1	-6.5%
CCOc1ccc(NC(=O)Cn2cc(C(=O)c3ccccc3)c(=O)c3cc4c(cc32)OCO4)cc1	-0.7%
COc1ccc(-c2cc(-c3ccc(N4CCOCC4)nc3)cn3cncc23)cc1	0.794µM*
O=C(N[C@H]1CCN2C(=O)c3cc(-c4cccs4)ccc3NC(=O)[C@H]12)c1cccs1	i
CCCC1c2nccn2CCCN1C(=O)CCc1c(C)noc1C (stereo not drawn)	-5.6%
CCc1noc(-c2ccn3c(CNC(=O)Cc4ccc(C)cc4)nnc3c2)n1	i
COc1cc(OC)cc(C(=O)NCC2CCCN(Cc3cnn(C)c3C)C2)c1 (stereo not drawn)	-11.6%
O=C(Nc1c(C(=O)N2CCN(c3ccccc3)CC2)oc2ccccc12)c1ccccc1F	16.8%
O=C(Cc1cccnc1)N[C@H]1CCOC[C@H]1C1CCOCC1	-3.7%
CC(=O)c1ccc(C(=O)N(Cc2cccnc2)c2nc3c(Cl)cccc3s2)cc1	-21.6%
Cc1ccc(CNC(=O)N2CCC(Cn3c(C)cnc3C3CCOCC3)CC2)cc1	-23.6%
CC(C)C1CN(C(=O)CNC(=O)N(C)C)CCCN1Cc1ccc(F)cc1 (stereo not drawn)	-19.3%
Cc1ccc(NC(=O)C2CCN(C(=O)c3ncn4c3COC(c3ccccc3)C4)CC2)cc1C (stereo not drawn)	i
Cc1occc1C(=O)N1CC[C@@H]2CN(S(C)(=O)=O)[C@@H]2C1	24.3%
Cc1cnc(C)n1C1CCN(C(=O)CCn2cccn2)CC1	12.9%
CC(C)c1ccc(NC(=O)C(Cc2ccccc2)n2cccc2)cc1 (stereo not drawn)	i
O=C1NC(=NC2CCCCC2)C2(CCN(CC3CC3)CC2)N1c1cc(F)cc(F)c1	-25.2%
COCc1ccc(C(=O)N2CC[C@@H](NC(=O)c3cnccn3)[C@H](O)C2)s1	1.3%
Cc1c(CO)cccc1NC(=O)c1ccc(CN2CCCC(C)C2)cc1 (stereo not drawn)	-8.4%
CCOC(=O)c1c(NC(=O)c2ccc(OC)c(OC)c2)sc2c1CCCCC2	2.2%
CNC(=O)C(C)(C)N1CCC[C@H]1C(=O)N[C@@H](CO)CC(C)C	-9.7%[44.1 µM]
CCCCOC(=O)C1=CN(Cc2ccccc2)S(=O)(=O)N=C1C	-4.6%
NC(=O)CCn1cc(CN(CCO)Cc2ccccc2F)c2ccccc21	2.24µM*
O=C(OCC1CCCO1)c1ccc2c(c1)N(Cc1ccccc1Cl)C(=O)c1ccccc1S2(=O)=O (stereo not drawn)	8.91µM*
SMILES	Pf Dd2 growth
Cc1cccc(CSc2nc3c([nH]c4ccccc43)c(=O)n2C)c1	27.5%
Cn1cnc(S(=O)(=O)N2CCC3(CC2)CC(Cc2ccccc2)CCO3)c1 (stereo not drawn)	-13.9%
CC(C)c1ccc(CN2CCc3nc(N4CCN(C)CC4)[nH]c(=O)c3CC2)cc1	-21.9%[5.79 µM]
COc1ccc(C2C(C(=O)Nc3ccccc3)=C(C)Nc3nc(SCC(=O)c4ccc(C)cc4)nn32)cc1 (stereo not drawn)	30.4%
CN(Cc1ccc(Cl)cc1)Cc1ccccc1C(F)(F)F	2.5%[44.1 µM]
COc1ccc(OC)c(NC(=O)c2ccc3c(c2)C(O)CCCCCN3C)c1 (stereo not drawn)	i
COc1cccc(C(O)c2nc(C(=O)NC3CCN(C)CC3)c(C)o2)c1 (stereo not drawn)	i
Cc1cn2nnc(C(=O)NCCc3cccs3)c2c(=O)[nH]1	-5.7%
Cc1c(Cl)cccc1NC(=O)Cn1c(=O)n(Cc2nc(-c3ccccc3)no2)c(=O)c2cc3c(cc21)OCO3	-11.6%
CCCCSc1ncc(CN2CC[C@@]3(O)CCN(C(C)=O)C[C@H]3C2)cn1	-5.8%
CN1C(=O)c2cccn2CC1CNC(=O)c1n[nH]c2ccccc12 (stereo not drawn)	-7.7%
CCc1ccc(NC(=O)CC2C(=O)N(c3ccc(C)cc3)C(=O)N2CCc2ccncc2)cc1 (stereo not drawn)	6.31µM*
CC(=O)Nc1ccc(NC(=O)c2cc(-c3ccncc3)cn2Cc2ccccc2C)cc1	3.16µM*
COc1ccc(OC)c(NC(=O)Cn2cnc3sc(C)c(S(=O)(=O)N4CCN(c5ccccc5OC)CC4)c3c2=O)c1	11.2µM*
COCCCNC(=O)c1ccc(-n2c(-c3ccccc3)cc3c2CCCCC3)cc1	5.01µM*
COc1ccc(OC)c(CN2CCN(S(=O)(=O)c3ccccc3)CC2)c1	i
COc1cccc(-c2ccc(C(=O)NCCCn3ccnc3C(C)C)cn2)c1	-29.7%
c1ccc(-c2[nH]ncc2CN2CCCC(N3CCN(c4ccccc4)CC3)C2)cc1 (stereo not drawn)	-2.9%
CC(=O)N1CCN([C@H]2[C@@H]3OC[C@@H](O3)[C@@H](NCc3cnc4ccccc4c3)[C@@H]2O)CC1	16.7%[44.1 µM]
COc1ccc(F)cc1-c1cccc(COc2ccc3c(cnn3CC[S+](C)(=O)[O-])c2)c1	-29.0%
c1ccc(Nc2cc3c(cn2)CN(Cc2c[nH]c4ccccc24)CCN3)cc1	4.47µM*
CCCC(=O)N1CCC2CC(=O)NCCC2C1 (stereo not drawn)	11.8%[44.1 µM]
COc1ccc(-c2ccnc(N[C@H]3CO[C@H]4[C@@H]3OC[C@H]4OC(=O)Nc3ccc(C(C)=O)cc3)n2)cc1	5.62µM*
COc1ccc(S(=O)(=O)N2CCC(Oc3cccc(C(F)(F)F)c3)CC2)cc1OC	9.4%
COc1ccc(-n2nc(C(=O)NCCCOC(C)C)c3c4ccccc4n(C)c3c2=O)cc1	-13.0%
SMILES	Pf Dd2 growth
CC(=O)Nc1ccc(CN2CCc3nc(C(C)C)nc(-c4ccc(Cl)cc4)c3CC2)cc1	1.12µM*
CCn1cc([S+](=O)([O-])N2CCN(C(=O)N3CC4CC(C3)[C@H]3CCCC(=O)N3C4)CC2)cn1 (stereo partly drawn)	i
COc1cccc(-c2[nH]cnc2-c2ccccc2)c1OCCCn1ccnc1	3.16µM*
Cc1ccc(C(=O)NCCn2cccc2-c2nc(-c3ccc4c(c3)OCO4)no2)cc1C	-30.2%
O=C(Nc1c(C(=O)N2CCN(c3ccccc3)CC2)oc2ccccc12)c1ccc(Br)o1	10µM*
Cc1ncc2c(c1CNC(=O)c1cccc(OC(F)F)c1)CCNC2	-11.7%
OC1(c2csc(CN3CCOCC3)n2)CCN(Cc2ccc(C(F)(F)F)cc2)CC1	6.9%
Cc1ccc(SC2CCN(Cc3nc(CCc4ccccc4)no3)CC2)cc1	-15.7%
COc1ccccc1NC(=O)Cn1c(C)ccc(NC(=O)Nc2ccc(C)cc2)c1=O	i
CCN1C(=O)C2(CCN(S(=O)(=O)c3ccc(C)c(Cl)c3)CC2)c2ccccc21	i
O=C1NC(=NC2CCCC2)C2(CCCN(Cc3ccccc3)C2)N1c1cccnc1 (stereo not drawn)	-12.9%
CC(C)c1nc2c(c(-c3ccc(O)cc3)n1)CN(Cc1cccnc1)CC2	i
O=C(Cc1ccccn1)N1CCC(N2CCCCCC2=O)CC1	-10.6%[44.1 µM]
CCCCCC(=O)Nc1nc2c(s1)C[C@@H]1[C@](C)(CO)[C@H](O)CC[C@@]1(C)[C@@H]2CC(=O)NCc1cccnc1	i
CC1=C[C@@H](CNC(=O)c2ccccc2)[C@H](C(C)C)C[C@H]1Cc1nnc(-c2cncn2C)o1	-5.8%[44.1 µM]
